Reference: PubChem BioAssay (Tox21)
Results filed as inconclusive are left out. Calls of active or inactive are those of the source. Unless noted, calls come from the whole dose curve.

Assays:
[1] = Nuclear factor erythroid 2-related factor 2/antioxidant responsive element (Nrf2/ARE) small molecule agonists: qHTS cell viability counter screen in human keratinocytes (AID 1919968; active = well fitted curve in the direction sought with a large enough effect in the repeat runs; an effect the other way counts as inactive or inconclusive; note: nearly all actives have a fitted effect of over 55% in size)
In short: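 KeratinoSens cells (HaCaT keratinocytes stably carrying an ARE-luciferase reporter) were seeded at 1,500 cells/well and rested 5 h at 37 C/5% CO2. They were then exposed to compounds in DMSO for 23 h. Viability was read by CellTiter-Fluor fluorescence after 1 h.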

[2] = target: Gonadotropin-releasing hormone receptor (Homo sapiens) (UniProt P30968); assay: Human gonadotropin-releasing hormone receptor (GnRHR) small molecule agonists, calcium flux assay in GnRHR-HEK293 cells (AID 1920063); note: nearly all actives have a fitted effect of over 35% in size
In short: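 HEK293 cells stably expressing human GnRHR were plated 18 h at 37 °C, loaded with calcium dye 1 h at 37 °C, then given compound in agonist mode; fluorescence (Ex/Em 480/540) read kinetically for 3 min at 1 s intervals.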

[3] = target: KiSS-1 receptor (Homo sapiens) (UniProt Q969F8); assay: Human kisspeptin (KISS1R) small molecule agonists, calcium flux assay in KISS1R-HEK293 cells (AID 1920064; active = well fitted curve in the direction sought with a large enough effect in the repeat runs; an effect the other way counts as inactive or inconclusive)
In short: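 HEK293 cells stably expressing human KISS1R were plated 18 h at 37 °C, loaded with calcium dye for 1 h at 37 °C, then given compound by pin tool. Fluorescence (Ex/Em 480/540) was read kinetically for 3 min.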

[4] = G protein-coupled receptor (GPCR) small molecule agonists, calcium flux assay: HEK293 wild type cell line counter screen (AID 1920065)
In short: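 Cells were plated and cultured 18 h at 37 C/5% CO2, then loaded with calcium dye for 1 h at 37 C. Compounds in DMSO were pin-transferred in agonist mode, and fluorescence (Ex/Em 480/540) was read kinetically for 3 min at 1 s intervals.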

[5] = p53 small molecule agonists, cell-based qHTS assay with human liver microsomes (AID 1963577)
In short: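 Compounds act here after metabolic activation: human liver microsomes and NADPH, both at 0.5 mg/mL final, were co-added to p53RE-bla cells. Incubation ran 16 h at 37 C, followed by LiveBLAzer detection.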

[6] = p53 small molecule agonists, cell-based qHTS assay with rat liver microsomes (AID 1963578)
In short: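 Read-out is beta-lactamase reporter fluorescence (LiveBLAzer, 2 h, room temperature, dark) in p53RE-bla cells treated 16 h at 37 C with compound, rat liver microsomes and NADPH, both 0.5 mg/mL final.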

[7] = p53 small molecule agonists, cell-based qHTS assay with human liver microsomes: qHTS cell viability counter screen (AID 1963579); note: nearly all actives have a fitted effect of over 45% in size; note: potency is the fitted concentration of half-maximal effect
In short: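 Cells carrying the p53 response-element beta-lactamase reporter are treated for 16 h at 37 C with test compounds in the presence of human liver microsomes and NADPH (both 0.5 mg/mL final); ATP-based CellTiter-Glo luminescence then reports viability.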

[8] = p53 small molecule agonists, cell-based qHTS assay with rat liver microsomes: qHTS cell viability counter screen (AID 1963580); note: nearly all actives have a fitted effect of over 45% in size
In short: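 HCT-116 p53RE-bla, 4,000 cells/well, 5 h pre-incubation; cpd + rat liver microsomes 0.5 mg/mL + NADPH 0.5 mg/mL (final); 16 h, 37 C; CellTiter-Glo, 30 min RT; luminescence.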

[9] = p53 small molecule agonists, cell-based qHTS assay: qHTS cell viability counter screen (AID 1963581); note: nearly all actives have a fitted effect of over 45% in size
In short: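 p53RE-bla HCT-116 cells were exposed to compounds for 16 h at 37 C; after the beta-lactamase FRET read in the same wells, CellTiter-Glo was added and luminescence (intracellular ATP) read after 30 min at room temperature.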

[10] = p53 small molecule agonists, cell-based qHTS assay (AID 1963582; active = well fitted activation curve with a large enough effect in the signal ratio in the repeat runs, not every such curve was filed as active; the % refers to the signal ratio)
In short: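 p53RE-bla beta-lactamase reporter cells rested 5 h at 37 C/5% CO2, then received compounds in DMSO by pin transfer and were incubated 16 h at 37 C. LiveBLAzer B/G FRET substrate was loaded for 2 h at room temperature before fluorescence reading.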

[11] = target: 5-hydroxytryptamine receptor 2A (Homo sapiens) (UniProt P28223); assay: 5-hydroxytryptamine receptor 2A (HTR2A) small molecule antagonists, cell-based qHTS assay (AID 1963586); note: nearly all actives have a fitted effect of over 45% in size; note: potency is the fitted concentration of half-maximal effect
In short: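 Antagonist-mode intracellular calcium assay: DOI (4 nM) added after 5 min compound pre-incubation at room temperature to dye-loaded HTR2A-CHO cells. Fluorescence followed for 3 min, sampled every second.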

[12] = target: 5-hydroxytryptamine receptor 2A (Homo sapiens) (UniProt P28223); assay: 5-hydroxytryptamine receptor 2A (HTR2A) small molecule agonists, cell-based qHTS assay (AID 1963587); note: nearly all actives have a fitted effect of over 30% in size
In short: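 Kinetic calcium-flux fluorescence (2 min, 1 sec intervals) after compound addition in agonist mode. HTR2A-CHO cells were cultured 18 h, then dye-loaded 1 h at 37 C.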

[13] = target: Muscarinic acetylcholine receptor M1 (Homo sapiens) (UniProt P11229); assay: Cholinergic receptor muscarinic 1 (CHRM1) small molecule antagonists, cell-based qHTS assay (AID 1963588); note: nearly all actives have a fitted effect of over 40% in size
In short: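 CHRM1-CHO calcium-flux assay, antagonist mode. Cells were seeded 18 h, dye-loaded 1 h at 37 C and given compound for 5 min at RT, then acetylcholine was added at 50nM. FDSS fluorescence was read 3 min; 15 concentrations, three runs.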

[14] = target: Muscarinic acetylcholine receptor M1 (Homo sapiens) (UniProt P11229); assay: Cholinergic receptor muscarinic 1 (CHRM1) small molecule agonists, cell-based qHTS assay (AID 1963589); note: nearly all actives have a fitted effect of over 35% in size
In short: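 CHO cells stably expressing human CHRM1, seeded 18 h at 37 C/5% CO2, dye-loaded 1 h at 37 C, then given compound in agonist mode; intracellular calcium fluorescence read kinetically at 1 s intervals. Fifteen concentrations, three independent runs.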

[15] = cAMP Responsive Elements (CRE) small molecule agonists, cell-based qHTS assay (AID 1963590)
In short: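 CRE-bla HEK 293T cells in DMEM with 10% dialyzed FBS, NEAA, pyruvate and 25 mM HEPES were plated 18 h at 37 C/5% CO2, then exposed to compounds in DMSO for 3 h before LiveBLAzer B/G FRET substrate addition.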

[16] = cAMP Responsive Elements (CRE) small molecule antagonists, cell-based qHTS assay (AID 1963591; active = well fitted inhibition curve with a large enough effect in the signal ratio in the repeat runs, not every such curve was filed as active; the % refers to the signal ratio)
In short: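 CRE-bla HEK293T cells were plated 18 h at 37 °C/5% CO2, pinned with compound in DMSO, then stimulated with NKH477 at 0.25 uM final for 3 h. LiveBLAzer B/G FRET substrate was added and plates incubated 2 h at room temperature.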

[17] = target: Beta-2 adrenergic receptor (Homo sapiens) (UniProt P07550); assay: Adrenergic beta2 receptor (ADRB2) small molecule antagonists, cell-based qHTS assay (AID 1963592); note: series mostly up to about 92 µM; nearly all actives have a fitted effect of over 50% in size
In short: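 Cells (CHO, stable ADRB2 overexpression) incubated 18-20hr at 37C; compounds added from DMSO; agonist mix (1nM isoproterenol, 100uM IBMX, 25uM Ro-20-1724) added; 0.5hr RT; d2-cAMP and anti-cAMP-cryptate added; 1hr RT; 665/615 nm read.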

[18] = target: Beta-2 adrenergic receptor (Homo sapiens) (UniProt P07550); assay: Adrenergic beta2 receptor (ADRB2) small molecule agonists, cell-based qHTS assay (AID 1963593);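 note: CHO cells stably overexpressing human ADRB2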
In short: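 CHO cells stably over-expressing ADRB2 were plated overnight at 37C, then dosed with compounds plus a stimulation mix containing 100uM IBMX and 25uM Ro-20-1724 for 0.5hr at room temperature. cAMP was measured by HTRF competition, 1hr.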

[19] = target: D(2) dopamine receptor (Homo sapiens) (UniProt P14416); assay: Dopamine D2 receptor (DRD2) small molecule antagonists, cell-based qHTS assay (AID 1963595; active = well fitted inhibition curve with a large enough effect in the signal ratio in the repeat runs, with a control signal flat; the % refers to the signal ratio)
In short: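 HTRF cAMP read-out at 665 and 620 nm emission (340 nm excitation). Antagonist mode: compounds were tested against 12 nM quinpirole in DRD2-HEK293 cells, with 200 nM NKH477 raising cAMP and 0.1 mM Ro20-1724 blocking its breakdown.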

[20] = target: D(2) dopamine receptor (Homo sapiens) (UniProt P14416); assay: Dopamine D2 receptor (DRD2) small molecule agonists, cell-based qHTS assay (AID 1963594); note: nearly all actives have a fitted effect of over 35% in size
In short: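 cAMP accumulation in DRD2-HEK293 cells measured by HTRF after 1 h detection; compounds added 10 min before NKH477 (200nM […]) forskolin-analogue stimulation, 30 min at room temperature, with Ro20-1724 present at 0.1 mM final.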

Measured: Potency

Chain of Muscarinic acetylcholine receptor M1 (Homo sapiens) (P11229 whole entry, looked up): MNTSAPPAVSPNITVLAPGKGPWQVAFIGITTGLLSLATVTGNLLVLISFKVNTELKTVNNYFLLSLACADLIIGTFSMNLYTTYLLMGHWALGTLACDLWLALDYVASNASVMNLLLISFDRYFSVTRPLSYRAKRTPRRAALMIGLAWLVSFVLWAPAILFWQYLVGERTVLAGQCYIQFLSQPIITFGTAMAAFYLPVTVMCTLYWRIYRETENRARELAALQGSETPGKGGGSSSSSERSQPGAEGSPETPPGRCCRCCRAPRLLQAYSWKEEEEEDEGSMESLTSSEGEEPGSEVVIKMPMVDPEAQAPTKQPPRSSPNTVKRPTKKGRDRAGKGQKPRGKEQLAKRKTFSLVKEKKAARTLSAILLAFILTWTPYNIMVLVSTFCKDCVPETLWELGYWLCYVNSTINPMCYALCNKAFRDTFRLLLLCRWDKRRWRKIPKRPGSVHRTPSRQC
Chain of KiSS-1 receptor (Homo sapiens) (Q969F8 whole entry, looked up): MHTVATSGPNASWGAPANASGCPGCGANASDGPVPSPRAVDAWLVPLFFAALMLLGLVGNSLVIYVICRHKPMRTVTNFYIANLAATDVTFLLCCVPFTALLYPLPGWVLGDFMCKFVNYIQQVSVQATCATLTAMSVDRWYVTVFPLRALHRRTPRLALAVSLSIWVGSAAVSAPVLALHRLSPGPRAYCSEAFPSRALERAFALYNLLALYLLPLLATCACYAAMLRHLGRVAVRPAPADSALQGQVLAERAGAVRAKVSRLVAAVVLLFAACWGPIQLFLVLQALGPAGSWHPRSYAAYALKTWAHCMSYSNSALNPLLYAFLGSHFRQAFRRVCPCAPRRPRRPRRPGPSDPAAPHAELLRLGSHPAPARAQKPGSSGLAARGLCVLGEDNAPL
Chain of Gonadotropin-releasing hormone receptor (Homo sapiens) (P30968 whole entry, looked up): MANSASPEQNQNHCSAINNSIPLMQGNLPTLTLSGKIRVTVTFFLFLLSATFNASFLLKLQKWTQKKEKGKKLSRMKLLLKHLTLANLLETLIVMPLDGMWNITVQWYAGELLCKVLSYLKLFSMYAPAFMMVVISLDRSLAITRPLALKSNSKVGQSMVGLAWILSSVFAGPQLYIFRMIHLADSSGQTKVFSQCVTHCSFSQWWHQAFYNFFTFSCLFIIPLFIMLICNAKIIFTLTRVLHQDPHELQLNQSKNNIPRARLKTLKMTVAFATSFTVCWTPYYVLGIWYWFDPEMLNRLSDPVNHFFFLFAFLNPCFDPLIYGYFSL
Chain of 5-hydroxytryptamine receptor 2A (Homo sapiens) (P28223 whole entry, looked up): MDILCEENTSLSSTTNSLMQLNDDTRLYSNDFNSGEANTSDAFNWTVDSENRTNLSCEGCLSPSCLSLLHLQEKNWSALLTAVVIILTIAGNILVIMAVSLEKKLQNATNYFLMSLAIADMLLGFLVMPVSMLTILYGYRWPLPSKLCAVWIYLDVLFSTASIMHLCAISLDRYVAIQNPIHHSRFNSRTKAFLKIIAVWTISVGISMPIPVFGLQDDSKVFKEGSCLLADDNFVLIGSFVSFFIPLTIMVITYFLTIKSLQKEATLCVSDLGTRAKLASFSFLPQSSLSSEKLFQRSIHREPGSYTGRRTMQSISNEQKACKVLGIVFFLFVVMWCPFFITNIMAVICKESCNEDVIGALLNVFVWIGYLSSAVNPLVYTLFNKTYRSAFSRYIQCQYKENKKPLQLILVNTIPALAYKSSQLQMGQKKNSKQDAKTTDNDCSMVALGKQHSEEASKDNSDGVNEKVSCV
Chain of Beta-2 adrenergic receptor (Homo sapiens) (P07550 whole entry, looked up): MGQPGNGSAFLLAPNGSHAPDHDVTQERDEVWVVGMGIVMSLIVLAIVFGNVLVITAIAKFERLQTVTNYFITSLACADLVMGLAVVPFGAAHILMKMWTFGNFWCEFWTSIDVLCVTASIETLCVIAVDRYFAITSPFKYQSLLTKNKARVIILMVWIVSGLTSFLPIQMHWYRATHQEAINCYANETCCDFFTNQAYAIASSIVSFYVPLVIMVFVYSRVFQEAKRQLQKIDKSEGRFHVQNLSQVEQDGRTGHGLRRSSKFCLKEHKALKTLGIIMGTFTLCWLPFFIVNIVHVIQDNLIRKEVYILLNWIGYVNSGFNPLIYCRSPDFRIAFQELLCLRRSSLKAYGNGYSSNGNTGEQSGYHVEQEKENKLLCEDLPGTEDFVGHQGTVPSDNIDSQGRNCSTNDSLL
Chain of D(2) dopamine receptor (Homo sapiens) (P14416 whole entry, looked up): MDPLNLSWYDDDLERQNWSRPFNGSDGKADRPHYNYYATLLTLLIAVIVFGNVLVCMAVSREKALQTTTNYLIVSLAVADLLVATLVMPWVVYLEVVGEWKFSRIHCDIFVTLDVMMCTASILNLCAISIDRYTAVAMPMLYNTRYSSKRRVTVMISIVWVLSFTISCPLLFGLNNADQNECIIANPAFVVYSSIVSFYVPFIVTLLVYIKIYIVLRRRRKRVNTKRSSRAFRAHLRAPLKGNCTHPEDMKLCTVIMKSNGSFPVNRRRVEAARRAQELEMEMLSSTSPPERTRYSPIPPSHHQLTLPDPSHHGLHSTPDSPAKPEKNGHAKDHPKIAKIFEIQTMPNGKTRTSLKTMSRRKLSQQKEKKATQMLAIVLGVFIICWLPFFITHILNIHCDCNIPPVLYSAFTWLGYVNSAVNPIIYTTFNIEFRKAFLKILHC

C=Cc1ccc(OC(C)=O)cc1
not listed: [20]
inactive: all other assays above

CN(C)Cc1cc(C(C)(C)C)c(O)c(C(C)(C)C)c1
active: [11] 3.75 µM
not listed: [17] | [18] | [20]
inactive: all other assays above

CCC(C)(CN(C)C)OC(=O)c1ccccc1 (stereo unspecified)
inactive: all assays above

Cc1c(C(=O)O)cccc1[N+](=O)[O-]
active: [7] 23.3 µM
not listed: [18]
inactive: all other assays above

O=P(O)(O)OP(=O)(O)O
not listed: [18]
inactive: all other assays above

CCOB(OCC)OCC
not listed: [19]
inactive: all other assays above

CC(=O)OCC=C(C)C
not listed: [18] | [20]
inactive: all other assays above
